Reference: PubChem BioAssay AID1446 (The Scripps Research Institute Molecular Screening Center, 2008)
Where “and” joins values, the source holds several entries; their conditions need not be identical. Equal values may be shown once. Screen size: about 220,000 compounds; about 2,400 (1.1%) were called active. The full list was thinned out, with actives kept by preference. Values without a mark were called inactive.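 The calls were made as follows: active = inhibition above the campaign mean plus 3 SD over all tested compounds (cut at about 24% in these data); inactive = the rest.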

Test: reduced viability of JAK2V617F-dependent Ba/F3 cells, primary screen, JAK2V617F inhibitor project, cell-based, Ba/F3 EpoR-JAK2V617F, luminescence (AID 1446);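 also: cytokine-independent growth of Ba/F3 cells driven by EpoR plus mutant JAK2; 0% = DMSO-treated cells and 100% = JAK inhibitor I control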
Conditions: ATP luminescence, at 5.6 µM, stronger effect = higher value

SMILES | inhibition
O=C(CCl)N(Cc1cccc([N+](=O)[O-])c1)c1cccc(Cl)c1 | 84.1% (active)
CC(=O)c1nnn(-c2ccc(Cl)cc2C#N)c1C | 0.95%
CN(Cc1ccccc1)Cc1ccccc1F | 3.28%
COc1ccc(C)cc1Nc1nc(-c2c(C)[nH]c3ccccc23)cs1 | -2.69%
O=c1cc(-c2ccccc2)[nH]c2cc(F)ccc12 | 70.7% (active)
CN(Cc1nc2ccc(F)cc2[nH]1)Cc1nc(CC2CC2)no1 | -1.61%
COc1ccccc1N=Cc1c(O)c2ccccc2oc1=O | 5.52%
C/C(=N\NC(=O)C(N)=O)c1ccc2c(c1)OCCO2 | 1.44%
CCOC(=O)CSC1=C(C#N)C(c2sccc2C)CC(=O)N1 (stereo unspecified) | 83.5% (active)
Cc1ccc(NC(=O)OCc2cncs2)cc1 | 4.29%
COc1ccc(/C=C/CN2CCCC(C(=O)c3cc(F)ccc3F)C2)cc1 (stereo unspecified) | 0%
Cc1ccc(/C=N/NC(=O)COc2ccccc2-c2ccccc2)cc1 | 86.5% (active)
S=c1[nH]nc(-c2ccccc2)n1/N=C/c1c[nH]c2ccccc12 | -2.71%
CCOC(=O)C1CCN(c2ncnc3c2oc2ccc(Br)cc23)CC1 | 0.71%
Cc1cc(NCc2cccnc2)no1 | -7.11%
Cc1ccc(-c2cc(=O)c3ccc(F)cc3[nH]2)cc1 | -1.31%
COc1ccc(Nc2cc(C)nc(-n3nc(C)cc3C)n2)cc1 | 76.7% (active)
CCCC(NC(=O)c1ccco1)c1nc2ccccc2[nH]1 (stereo unspecified) | 4.01%
Cc1ccc(S(=O)(=O)N(C)c2ccc(OCC(=O)NC3=NCCS3)cc2)cc1 | 4.42%
Cc1ccc(NC(=S)N(CCCN2CCC(C)CC2)Cc2ccco2)cc1 | 25.4% (active)
CCOC(=O)c1ccc(NC(=O)CSc2ncccn2)cc1 | -1.61%
COc1ccc(Nc2nc(-c3ccccc3)cs2)cc1 | 1.67%
COc1ccc(-n2nnnc2-c2nc3ccccc3s2)cc1 | -2.25%
Cc1ccc(Nc2c3c(nc4ccccc24)CCC3)cc1 | 4.72%
COc1ccc(NC(=S)NCCNC(C)=O)cc1 | -1.93%
N#Cc1ccc(OCc2nnc(-c3ccc([N+](=O)[O-])cc3)o2)cc1 | 1.03%

SMILES | inhibition
CSCCC(NS(=O)(=O)c1ccc2c(c1)oc(=O)n2C)C(=O)NCc1ccccc1 (stereo unspecified) | -3.72%
Cc1nccn1CC(=O)N/N=C/c1ccc(O)c(O)c1 | -3.5%
CC1CCCN(S(=O)(=O)c2ccc(C(=O)Nc3nnc(-c4ccncc4)o3)cc2)C1 (stereo unspecified) | -1.33%
COc1ccc(C(=O)C[n+]2ccc(N)c(C)c2C)cc1 | 97.4% (active)
O=C(Cc1ccccc1)Nc1c(Cl)ccc2nsnc12 | -3.82%
CCn1c2ccccc2c2cc(NC(=O)CNC)ccc21 | -0.79%
COc1cc2c(cc1OC)CN(C(=O)c1ccc(S(=O)(=O)N3CCCCCC3)cc1)CC2 | 4.67%
CC(=O)c1cnc(-c2ccccc2)s1 | -0.87%
Cc1cc(C)n(-c2cc(Oc3ccccc3)ncn2)n1 | 0.29%
Nc1nnc(SCC(=O)OCc2ccc(Cl)c(Cl)c2)s1 | 1.09%
O=C(Nc1ccccc1Cl)c1ccc2nsnc2c1 | 0.05%
Cc1nn(-c2ccccc2)c(NC(=O)c2cccs2)c(-c2ccc(Cl)cc2)c1=O | -2.34%
CN(C)c1ccc(Nc2c3c4c(cccc4n(C)c2=O)C(=O)c2ccccc2-3)cc1 | 2.4%
CCC1CCCCN1CCCNC(=O)c1cc2c(Cl)nc3ccccc3c2s1 (stereo unspecified) | 58.8% (active)
Oc1ccc2ccccc2c1C=Nc1ccccc1 | 0.08%
CCN(CC)c1ccc(/C=N/NC(=O)c2cnccn2)c(O)c1 | 56.2% (active)
Nc1nc(NC(=O)/C=C/c2ccc(F)cc2)nn1-c1ccccc1 | 1.73%
CCOC(=O)c1c(-c2ccc(C)cc2)csc1/N=C(\C)C1=C(O)c2ccccc2C1=O | -3.38%
CCOC(=O)C1CCN(C(=O)/C=C/c2cc(OC)c(OC)c(OC)c2)CC1 | -2.65%
COc1ccc(Nc2cc(=O)n(-c3ccccc3)c3c2c(=O)n(C)c(=O)n3C)cc1 | 0.16%
CC1(C)C2CC=C(/C=N/NC(=O)C3CC3)C1C2 (stereo unspecified) | -1.08%
COc1ccc(-c2csc(Cc3nc(O)cs3)n2)cc1 | -2.27%
Cc1ccc(OCC(=O)N/N=C/c2ccncc2)cc1 | -1.35%
CC[n+]1c(C)n(-c2ccccc2)c2ccc(NC(C)=O)cc21 | 70.6% (active)
COc1ccc(OC)c(Nc2nc(-c3ccc(O)c(O)c3)cs2)c1 | 35.7% (active)
COc1ccc(-c2cc(C(F)(F)F)nc(S(C)(=O)=O)n2)cc1OC | 37.9% (active)

SMILES | inhibition
COc1ccc2nc(/N=C(\N)NC(=O)Nc3ccccc3)nc(C)c2c1 | 30.8% (active)
Cc1ccc(C(=O)C[n+]2cc(-c3ccccc3)n3c2CCCCC3)cc1 | 69.4% (active) and 87.4% (active)
O=C(NC(Nc1nc2ccc([N+](=O)[O-])cc2s1)(C(F)(F)F)C(F)(F)F)c1ccccc1 | 70.1% (active)
Cc1ccc(OCC(=O)N/N=C\c2ccco2)c(C)c1 | -7.98%
CCOC(=O)c1[nH]c2c(c1C)C(=O)CC(c1ccc(N(C)C)cc1)C2 (stereo unspecified) | 0.77%
COc1ccc(OCCC(=O)c2ccc(OC)cc2)cc1 | -0.79%
CCCCCN(C(=O)NC(=O)Nc1cccc(C)c1C)S(C)(=O)=O | 1.95%
O=C(c1ccc(OC2CCN(Cc3ccccn3)CC2)cc1)N1CCCCCC1 | -0.65%
O=[N+]([O-])c1ccc2nc(-c3ccccn3)[nH]c2c1 | 2.31%
CN(Cc1ccccc1)C(=O)CCc1ccccc1 | -4.97%
Cc1ccc(NC(=O)CC(=O)Nc2ccc(C)cc2)cc1 | -3.42%
C=CCc1cccc2cc(C(=O)Nc3ccc(NC(C)=O)cc3)c(=O)oc12 | -0.67%
CC(C)(C)c1ccc(CCC2OCC(CN3CCOCC3)O2)cc1 (stereo unspecified) | 0.42%
Cc1ccc(S(=O)(=O)NCCC(c2ccccc2)c2ccccc2)cc1C(=O)O | 0.73%
COc1cc2c(cc1OC)C(/C=C/c1ccco1)=NCC2 | 1.51%
C/C(=N\NC(=O)COc1c(C)cccc1C)c1cccs1 | 1.35%
CC1C(=O)NC(=O)C1c1ccccc1 (stereo unspecified) | -4.47%
Cc1nn(-c2ccccc2)c(C)c1NC(=O)CCl | 3.19%
Cc1cc(C)n(CC(O)CN(c2ccccc2)S(=O)(=O)c2ccc3ccccc3c2)n1 (stereo unspecified) | 0.98%
CCCCCCn1c(CN2CCCCC2)nc2c1c(=O)n(C)c(=O)n2C | -2.26%
COc1ccc(C2=NOC(C(=O)NCc3ccco3)C2)cc1OC (stereo unspecified) | 56.5% (active)
COCCCNC(=O)/C=C/c1ccc(OCc2c(F)cccc2Cl)cc1 | -4.39%
Cn1cccc1-c1nc2ccccc2n1C | 3.85%
COc1ccc(Cl)cc1C(=O)NCC#N | -0.27%
